Inconclusive results are not listed. Calls of active or inactive are those of the source. Unless noted, calls follow the shape of the dose curve; as a rule, active = well fitted curve in the direction sought with a large enough effect in the repeat runs; inconclusive = weak or mixed curves; inactive = no such curve, though single readings can be large; an effect the other way counts as inactive or inconclusive.
Columns and labels:
[1] = qHTS assay to identify small molecule agonists of the sonic hedgehog signaling (Shh) pathway - cell viability counter screen (AID 1259366); also: nearly all actives have a fitted effect of over 50% in size
How it was run: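 Cytotoxicity counter screen run in the same wells as the Shh reporter assay. NIH/3T3 cells carrying a Gli1 response element–driven luciferase were treated with DMSO-dissolved compounds for 24hr, and live-cell protease activity was measured with CellTiter-Fluor.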

[2] = qHTS assay to identify small molecule antagonists of the sonic hedgehog signaling (Shh) pathway - cell viability counter screen (AID 1259367); also: nearly all actives have a fitted effect of over 55% in size
How it was run: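 Viability was read by CellTiter-Fluor fluorescence in the same wells, reagent added 23 hr into compound treatment and incubated 1 hr at 37C. The 3T3 Gli1-Luc reporter cells (2,000/well) received conditioned medium after compound and ran 24 hr.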

[3] = qHTS assay to identify small molecule agonists of the sonic hedgehog signaling (Shh) pathway (AID 1259368; calls by dose curve;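 also: NIH/3T3-derived 3T3Gli1-Luc cells carrying a stable Gli1-driven firefly luciferase reporter; series mostly up to about 92 µM; nearly all actives have a fitted effect of over 15% in size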)
How it was run: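 Cells of a mouse NIH/3T3 clone stably expressing luciferase under the Gli1 transcriptional response element are exposed to test chemicals for 24 hr at 37 C. Pathway activation is detected as a rise in luminescence.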

[4] = qHTS assay to identify small molecule antagonists of the sonic hedgehog signaling (Shh) pathway (AID 1259369; calls by dose curve; also: nearly all actives have a fitted effect of over 45% in size)
How it was run: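 Cells are plated and held 4hr at 37 C, compounds (DMSO) are pinned in, conditioned medium is added to stimulate the pathway, and after 24hr luciferase reagent is added for 30min before luminescence is read.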

[5] = biological target: Estrogen receptor beta (Homo sapiens) (UniProt Q92731); experiment: qHTS assay to identify small molecule agonists of the estrogen receptor beta (ER-beta) signaling pathway (AID 1259377; active = well fitted activation curve with a large enough effect in the signal ratio in the repeat runs, not every such curve was filed as active; the % refers to the signal ratio)
How it was run: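 HEK293T ER-beta-UAS-bla; 2% charcoal-stripped FBS; cells pre-incubated 6 hr, compound 16 hr, 37C/5% CO2; LiveBLAzer B/G FRET substrate 2 h RT; fluorescence intensity read.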

[6] = biological target: Estrogen receptor beta (Homo sapiens) (UniProt Q92731); experiment: qHTS assay to identify small molecule antagonists of the estrogen receptor beta (ER-beta) signaling pathway (AID 1259378; active = well fitted inhibition curve with a large enough effect in the signal ratio in the repeat runs, not every such curve was filed as active; the % refers to the signal ratio)
How it was run: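 Antagonist mode: compounds added to beta-lactamase reporter HEK293T ER-beta-UAS cells stimulated with E2 (1nM final), 16 hr at 37C. LiveBLAzer B/G FRET substrate, 2 hours room temperature, fluorescence read-out.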

[7] = qHTS assay to identify small molecule agonists of the androgen receptor (AR) signaling pathway in the presence of an antagonist - cell viability counter screen (AID 1259379);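 also: MDA-kb2 human breast cancer cells carrying an MMTV luciferase reporter; series mostly up to about 92 µM; nearly all actives have a fitted effect of over 25% in size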
How it was run: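 Cytotoxicity is assessed by CellTiter-Fluor in MDA-kb2 cells carrying an MMTV-driven luciferase reporter. Cells receive 3.0uM nilutamide plus compounds at 15 concentrations and incubate 16 hr at 37C without CO2 before fluorescence reading.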

[8] = qHTS assay to identify small molecule agonists of the estrogen receptor beta (ER-beta) signaling pathway - cell viability counter screen (AID 1259380); also: nearly all actives have a fitted effect of over 30% in size
How it was run: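 Cytotoxicity is measured in parallel with the reporter screen: after 16 hr compound exposure at 37C and a 2 hr LiveBLAzer step, CellTiter-Glo is added to the same ER-beta-UAS-bla HEK293T wells and luminescence read after 30 min.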

[9] = qHTS assay to identify small molecule antagonists of the estrogen receptor beta (ER-beta) signaling pathway - cell viability counter screen (AID 1259382);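 also: HEK293T cells carrying ER-beta-UAS-bla reporter stimulated with estradiol; series mostly up to about 92 µM; nearly all actives have a fitted effect of over 55% in size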
How it was run: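 Cytotoxicity counter screen multiplexed with the beta-lactamase antagonist assay: GripTite HEK293T ER-beta-bla cells were treated 16 hr with test chemicals in the presence of 1nM 17-beta-estradiol, and viability was measured by CellTiter-Glo.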

[10] = biological target: Androgen receptor (Homo sapiens) (UniProt P10275); experiment: qHTS assay to identify small molecule agonists of the androgen receptor (AR) signaling pathway in the presence of an antagonist (AID 1259381; calls by dose curve; also: nearly all actives have a fitted effect of over 15% in size)
How it was run: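 Agonist-mode confirmation screen: human MDA-kb2 cells stably expressing luciferase under an MMTV promoter bearing AR and GR response elements, co-treated with 3.0uM nilutamide (final). Luminescence measured after 16hr compound incubation.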
% is scaled to controls: 0 for no effect and ±100 for the full control effect.

Estrogen receptor beta (Homo sapiens), sequence (Q92731 whole entry, looked up): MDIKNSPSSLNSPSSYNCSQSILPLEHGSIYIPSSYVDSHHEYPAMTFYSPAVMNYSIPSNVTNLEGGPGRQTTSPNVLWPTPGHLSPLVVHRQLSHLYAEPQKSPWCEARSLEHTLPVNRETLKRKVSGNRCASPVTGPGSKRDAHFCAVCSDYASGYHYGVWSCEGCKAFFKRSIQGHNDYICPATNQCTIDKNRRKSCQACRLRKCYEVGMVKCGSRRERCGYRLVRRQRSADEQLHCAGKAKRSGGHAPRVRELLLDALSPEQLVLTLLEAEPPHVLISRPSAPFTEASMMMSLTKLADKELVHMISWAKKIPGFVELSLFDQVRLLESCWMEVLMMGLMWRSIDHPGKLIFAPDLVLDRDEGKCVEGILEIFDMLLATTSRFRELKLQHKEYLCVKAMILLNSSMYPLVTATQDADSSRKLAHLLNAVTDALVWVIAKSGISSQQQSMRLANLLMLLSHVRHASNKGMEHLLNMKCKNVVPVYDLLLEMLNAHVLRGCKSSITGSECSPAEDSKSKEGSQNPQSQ
Androgen receptor (Homo sapiens), sequence (P10275 whole entry, looked up): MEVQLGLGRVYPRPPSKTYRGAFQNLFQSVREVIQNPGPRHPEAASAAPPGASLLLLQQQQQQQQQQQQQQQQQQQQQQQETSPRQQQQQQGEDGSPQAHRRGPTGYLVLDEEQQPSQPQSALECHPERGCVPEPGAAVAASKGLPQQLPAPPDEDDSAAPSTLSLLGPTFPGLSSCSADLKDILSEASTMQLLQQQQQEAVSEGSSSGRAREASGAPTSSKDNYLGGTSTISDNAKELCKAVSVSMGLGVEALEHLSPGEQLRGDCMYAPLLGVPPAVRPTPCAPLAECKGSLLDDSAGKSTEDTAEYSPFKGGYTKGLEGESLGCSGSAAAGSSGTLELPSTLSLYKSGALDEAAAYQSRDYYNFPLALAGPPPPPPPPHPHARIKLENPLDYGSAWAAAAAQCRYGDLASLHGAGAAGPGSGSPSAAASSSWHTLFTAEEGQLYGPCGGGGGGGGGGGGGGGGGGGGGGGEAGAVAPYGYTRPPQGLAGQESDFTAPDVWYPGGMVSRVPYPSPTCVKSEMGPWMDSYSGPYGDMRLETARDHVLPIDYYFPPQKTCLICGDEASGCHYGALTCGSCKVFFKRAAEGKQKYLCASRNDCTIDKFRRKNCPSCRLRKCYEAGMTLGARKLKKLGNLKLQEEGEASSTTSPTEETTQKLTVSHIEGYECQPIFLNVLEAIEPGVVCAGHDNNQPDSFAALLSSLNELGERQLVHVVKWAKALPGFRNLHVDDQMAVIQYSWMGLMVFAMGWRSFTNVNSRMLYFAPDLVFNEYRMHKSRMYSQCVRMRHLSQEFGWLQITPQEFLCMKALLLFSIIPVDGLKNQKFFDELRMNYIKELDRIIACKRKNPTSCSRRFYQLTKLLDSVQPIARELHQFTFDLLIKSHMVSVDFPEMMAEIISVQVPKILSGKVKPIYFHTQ

C=CCCCCCCCCCCCCCC
inactive: viability change, negative = cytotoxic [1] -2.14% [at 19 µM] | viability change, negative = cytotoxic [2] -0.0329% [at 19 µM] | activity change [3] -0.591% [at 18.9 µM] | activity change, negative = inhibition [4] 8.65% [at 19 µM] | activation [5] 1.28% [at 19 µM] | activity, negative = inhibition [6] 2.19% [at 19 µM] | activity change, negative = cytotoxicity [7] -2.34% [at 19 µM] | activity change, negative = cytotoxicity [8] 1.12% [at 19 µM] | activity change, negative = cytotoxicity [9] -6.85% [at 19 µM]

CCCCC(CC)CCC(CC(C)C)OS(=O)(=O)O (stereo not given)
inactive: outcome [1] | outcome [2] | outcome [3] | Potency [4] | Potency [5] | outcome [6] | outcome [7] | Potency [8] | outcome [9]

CC(C)(C)C(=O)CC(=O)C(C)(C)C
inactive: outcome [1] | outcome [2] | outcome [3] | Potency [4] | Potency [5] | outcome [6] | outcome [7] | Potency [8] | outcome [9]

COc1cnc(NS(=O)(=O)c2ccc(N)cc2)nc1
inactive: outcome [1] | outcome [2] | outcome [3] | Potency [4] | Potency [5] | outcome [6] | outcome [7] | Potency [8] | outcome [9]

CCN1CCN(C(=O)N[C@@H](C(=O)N[C@@H]2C(=O)N3C(C(=O)O)=C(CSc4nnnn4C)CS[C@H]23)c2ccc(O)cc2)C(=O)C1=O
inactive: outcome [1] | outcome [2] | outcome [3] | Potency [4] | Potency [5] | outcome [6] | outcome [7] | Potency [8] | outcome [9]

CC[N+](C)(CC)CC
inactive: outcome [1] | outcome [2] | outcome [3] | Potency [4] | Potency [5] | outcome [6] | outcome [7] | Potency [8] | outcome [9]

NCC1CCC(C(=O)Oc2ccc(CCC(=O)O)cc2)CC1 (stereo not given)
inactive: outcome [1] | outcome [2] | outcome [3] | Potency [4] | Potency [5] | outcome [6] | outcome [7] | Potency [8] | outcome [9]

O=C(O)COc1ccc2ccccc2c1
inactive: outcome [1] | outcome [2] | outcome [3] | Potency [4] | Potency [5] | outcome [6] | outcome [7] | Potency [8] | outcome [9]

CCCC(=O)OC
inactive: outcome [1] | outcome [2] | outcome [3] | Potency [4] | Potency [5] | outcome [6] | outcome [7] | Potency [8] | outcome [9]

CC(=O)c1ccc(O)c(C(N)=O)c1
inactive: outcome [1] | outcome [2] | outcome [3] | Potency [4] | Potency [5] | outcome [6] | outcome [7] | Potency [8] | outcome [10] | outcome [9]

CC(C)(C)c1ccc(N)cc1
inactive: outcome [1] | outcome [2] | outcome [3] | Potency [4] | Potency [5] | outcome [6] | outcome [7] | Potency [8] | outcome [9]

CCCCCCCC(=O)N(C)C
inactive: outcome [1] | outcome [2] | outcome [3] | Potency [4] | Potency [5] | outcome [6] | outcome [7] | Potency [8] | outcome [9]

CCCCc1ccc(Cl)cc1
inactive: outcome [1] | outcome [2] | outcome [3] | Potency [4] | Potency [5] | outcome [6] | outcome [7] | Potency [8] | outcome [9]

CCOC(=O)CC(C(C)=O)C(C)=O
inactive: outcome [1] | outcome [2] | outcome [3] | Potency [4] | Potency [5] | outcome [6] | Potency [8] | outcome [9]

CCOCCOCCOC(C)=O
inactive: outcome [1] | outcome [2] | outcome [3] | Potency [4] | Potency [5] | outcome [7] | Potency [8] | outcome [9]

c1coc(Cn2cccc2)c1
inactive: outcome [1] | outcome [2] | outcome [3] | Potency [4] | Potency [5] | outcome [6] | Potency [8] | outcome [9]

CC1=C(O)C(=O)CO1
inactive: outcome [1] | outcome [2] | outcome [3] | Potency [4] | Potency [5] | outcome [6] | Potency [8] | outcome [9]

CC(C)(Sc1cc(C(C)(C)C)c(O)c(C(C)(C)C)c1)Sc1cc(C(C)(C)C)c(O)c(C(C)(C)C)c1
inactive: outcome [1] | outcome [2] | outcome [3] | Potency [4] | Potency [5] | outcome [6] | Potency [8] | outcome [9]

COc1ccc(Cl)cc1C
inactive: outcome [1] | outcome [2] | outcome [3] | Potency [4] | Potency [5] | outcome [6] | outcome [7] | Potency [8] | outcome [9]

CCOC(=O)CN1CCCC1=O
inactive: outcome [1] | outcome [2] | outcome [3] | Potency [4] | Potency [5] | outcome [6] | outcome [7] | Potency [8] | outcome [9]

CCCCCCC(=O)c1ccccc1
inactive: outcome [1] | outcome [2] | outcome [3] | Potency [4] | outcome [6] | Potency [8] | outcome [9]

CN1C(CCl)Nc2cc(Cl)c(S(N)(=O)=O)cc2S1(=O)=O (stereo not given)
inactive: outcome [1] | outcome [2] | outcome [3] | Potency [4] | Potency [5] | outcome [6] | outcome [7] | Potency [8] | outcome [9]

CCCCCCCCOCCC#N
inactive: outcome [1] | outcome [2] | outcome [3] | Potency [4] | Potency [5] | outcome [7] | Potency [8] | outcome [9]

Cc1nnc(C(=O)NC(C)(C)c2nc(C(=O)NCc3ccc(F)cc3)c(O)c(=O)n2C)o1
inactive: outcome [1] | outcome [2] | outcome [3] | Potency [4] | Potency [5] | outcome [6] | outcome [7] | Potency [8] | outcome [9]

CC(=O)SCC(CC(=O)c1ccc(C)cc1)C(=O)O (stereo not given)
inactive: outcome [1] | outcome [2] | outcome [3] | Potency [4] | Potency [5] | outcome [6] | outcome [7] | outcome [9]

O=C1CC2(CCCC2)CC(=O)N1CCNCC1COc2ccccc2O1 (stereo not given)
inactive: outcome [1] | outcome [2] | outcome [3] | Potency [4] | Potency [5] | outcome [6] | Potency [8] | outcome [9]

From PubChem BioAssay (Tox21)
